# Screening results from PubChem BioAssay.
# Compounds with a hit are over-represented: about 4.7% of the library has one in this group of screens.
# TRHR ag: qHTS for Small Molecule Agonists and Allosteric Enhancers of Human TRH Receptor: Primary Screen for Agonists | Thyrotropin-releasing hormone receptor (Homo sapiens), P34981 | TRHR cells, calcium flux fluo-8, FDSS agonist mode | activation, % at 2 µM | hit rate 0.18% among 360,000; also: 0% is about no effect
# Target sequence (P34981 whole entry, looked up): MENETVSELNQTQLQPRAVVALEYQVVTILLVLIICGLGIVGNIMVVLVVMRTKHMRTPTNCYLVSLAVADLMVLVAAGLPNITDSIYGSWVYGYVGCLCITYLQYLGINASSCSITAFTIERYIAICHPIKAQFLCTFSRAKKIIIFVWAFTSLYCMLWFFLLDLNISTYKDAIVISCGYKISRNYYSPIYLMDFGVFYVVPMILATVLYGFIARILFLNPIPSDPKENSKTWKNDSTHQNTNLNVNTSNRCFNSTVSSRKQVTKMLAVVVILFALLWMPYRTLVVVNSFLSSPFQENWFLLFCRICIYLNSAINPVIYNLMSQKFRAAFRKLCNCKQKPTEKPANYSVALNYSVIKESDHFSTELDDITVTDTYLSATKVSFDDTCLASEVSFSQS
#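 Fluo-8-loaded TRHR cells; 10 s baseline, compound added, kinetic Ca2+ fluorescence read 1/s, agonist mode.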
# D1 antagonist: Antagonist of Human D 1 Dopamine Receptor: qHTS. D(1A) dopamine receptor (Homo sapiens), P21728. HEK293 TREx D1 cells, calcium flux, dopamine EC80; active compounds read low. activity change, negative = inhibition, % at 10 µM. hit rate 3.2% among 360,000; in the data active = activity change below about -30%; also: % is scaled to controls: 0 for no effect and ±100 for the full control effect
#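 Tetracycline-induced HEK293 Trex D1 cells, force-coupled to calcium, dye-loaded; compounds added and read 180 s, then EC80 dopamine added and calcium flux tracked kinetically another 180 s.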
# D1 potentiator: Potentiators of Human D1 Dopamine Receptor: qHTS. HEK293 TREx D1 cells, calcium flux, dopamine EC20 potentiation. AID 504651, 2011. potentiation, % at 10 µM. hit rate 0.036% among 360,000; in the data active = potentiation above about 30%; also: 0% is about no effect
# TRHR PAM: qHTS for Small Molecule Agonists and Allosteric Enhancers of Human TRH Receptor: Primary Screen for Enhancers | Thyrotropin-releasing hormone receptor (Homo sapiens), P34981 | TRHR cells, fluo-8 calcium fluorescence, EC20 TRH enhancement | enhancement, % at 2 µM | hit rate 0.66% among 360,000 | AID 493056, 2011; in the data active = enhancement above about 30%; also: 0% is about no effect
#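 Enhancer read-out: after compound pinning and an initial kinetic agonist-mode read, an EC20 of TRH (10 nM final) was injected and fluo-8 calcium signal (Ex 480/Em 530) followed at 1 s/cycle for 100 cycles in TRHR-expressing cells.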
# D1 agonist: Allosteric Agonists of the Human D1 Dopamine Receptor: qHTS; D(1A) dopamine receptor (Homo sapiens), P21728; HEK293 T-REx D1 cells, calcium flux, agonist mode; activation, % at 2 µM; hit rate 1% among 360,000; AID 504660, 2011; also: 0% is about no effect
#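 Inducible HEK293 T-REx D1 cells, force-coupled to calcium signalling, were plated at 4000 cells/well with tetracycline and held overnight at 30 C. After no-wash calcium dye loading, compound-evoked calcium rise over 180 s flagged agonists.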
# Numbers without * were called inactive; x = no result given. Rule as the data show it, unless noted: active = activation above about 30%; inactive = the rest.
SMILES,TRHR ag,D1 antagonist,D1 potentiator,TRHR PAM,D1 agonist
COc1ccc(N2CCN(C(=O)CCc3c(C)nc4cc(-c5cccc(F)c5)nn4c3C)CC2)cc1,0,21,0,37*,0
CCC(C)NCCOc1ccc(C(C)(C)c2ccccc2)cc1 (stereo not given),3,-3,3,11,72*
Cc1ccc(NC(=O)COC(=O)c2ccc(CN3CCCC3=O)cc2)c(Cl)c1,0,-44*,x,-2,13
CCCCC(=O)OCC(=O)c1[nH]c(C)c(C(C)=O)c1C,0,-9,-12,35*,3
CC(C)c1nc2ccc(C(=O)Nc3ccccc3F)cc2o1,0,-1,0,4,1
COc1ccc(NC(=O)c2c(NCc3ccc(OC)c(OC)c3OC)sc3c2CCC3)c(OC)c1,0,-8,-1,-4,0
CCC(=O)N1CCN(c2ccc(NC(=O)COc3ccccc3[N+](=O)[O-])cc2)CC1,0,-11,-4,12,31*
CCc1cc2cc(C)ccc2nc1SCC(=O)NNC(=O)c1ccco1,-1,12,x,1,34*
Cc1ccc(C)c(C(=O)CCC(=O)OCn2nnc3ccccc3c2=O)c1,-1,-64*,-4,-1,2
CCOc1cccc(CN2CCCC(N3CCN(c4cccc(Cl)c4)CC3)C2)c1O (stereo not given),-1,1,0,-2,3
CCc1ccc(NS(=O)(=O)c2ccc3[nH]cc(C(=O)NCc4ccc(C)cc4)c(=O)c3c2)cc1,2,17,7,5,4
CCSc1nnc(NC(=O)CC(C)C)s1,-1,14,-9,5,2
CCc1ccccc1NC(=O)Cn1cc2c(n1)CCC(C)C2 (stereo not given),0,3,0,-3,-2
Cc1ccc(NC(=O)NCc2cccnc2)cc1C,0,1,2,10,1
CN1C(=O)c2cccc3c(Cl)ccc(c23)C1=O,0,3,1,-2,3
COc1ccc(NC(=O)c2c(Nc3ccccc3)sc(C(=O)c3ccc(F)cc3)c2N)cc1,3,-7,-6,-2,9
O=C(OCCOc1ccccc1)c1cccc(S(=O)(=O)N2CCOCC2)c1,3,4,-7,0,1
CC(C)c1ccccc1NC(=O)CNCCc1ccc(C(F)(F)F)cc1,1,-1,-2,-2,36*
CC1Oc2ccccc2C=C1/C=N/NC(=O)c1ccccc1O (stereo not given),0,-40*,-1,3,17
CCOc1ccc(S(=O)(=O)NCc2cccs2)cc1C(C)C,1,-12,-1,-1,4
CCc1ccc(O)c(C(=O)c2cnc3cc(-c4ccc(C)cc4)nn3c2)c1,0,-9,-5,-1,-1
O=C(CCn1c(=O)sc2ccccc21)NCc1ccco1,0,-2,-5,-8,79*
CCc1cc(=O)oc2cc(OCC(=O)NCCCn3ccnc3)ccc12,0,-37*,-3,-4,3
c1ccc(N2CCN(Cc3nnc(-c4ccc5c(c4)OCO5)o3)CC2)cc1,0,-16,1,-1,5
CC(C)c1c(C(=O)N/N=C/c2cccs2)nnn1-c1nonc1N,0,24,0,-2,22
COc1ccccc1C(C)NS(=O)(=O)c1cccs1 (stereo not given),0,-9,-3,-7,0
